Test systems include DU-145 prostate; K-562 leukemia; MALME-3M melanoma; MDA-MB-231 breast; RXF 393 renal; SF-268 CNS; SF-295 CNS; SF-539 CNS; UACC-257 melanoma; M14 melanoma.
Holding throughout (test): NCI-60 one-dose screen, 48 h (100 = growth as untreated, 0 = no growth, -100 = all killed)
Details in all cases: 10 µM unless noted

The values below come from PubChem BioAssay (NCI).

Compounds without any hit were thinned out: in the full panel of roughly 83,000, 20% have a hit.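 The endpoint reported here, percent growth, reads 100 for growth as untreated, 0 for no net growth and -100 for all cells dead.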 A number with no mark means an inactive call. The source made the active and inactive calls. How the source made its calls: active means growth percent below 10; inactive means the rest.

As for `CCCCC[C@H]1C/C=C2/C(=O)C(Cl)=C[C@@H]2C/C=C\CCCC(=O)O[C@@H](CCCCC)C/C=C2/C(=O)C(Cl)=C[C@@H]2C/C=C\CCCC(=O)O1`, the growth was -31.4% (active) in the test on DU-145 prostate; 0.851% (active) in the test on K-562 leukemia; -14.1% (active) in the test on MALME-3M melanoma; -29.9% (active) with MDA-MB-231 breast; -87.5% (active) in the test on RXF 393 renal; 1.58% (active) in the test on SF-268 CNS. For the same molecule, the growth was -27.3% (active) with SF-295 CNS, -11.3% (active) in the test on SF-539 CNS, -63.5% (active) with UACC-257 melanoma and -61.5% (active) in the test with M14 melanoma.
Turning to `O=C1CCCC=CC[C@H]2C=C(Cl)C(=O)C2=CC[C@H](CCCCC(F)(F)F)OC(=O)CCCC=CC[C@H]2C=C(Cl)C(=O)C2=CC[C@H](CCCCC(F)(F)F)OC(=O)CCCC=CC[C@H]2C=C(Cl)C(=O)C2=CC[C@H](CCCCC(F)(F)F)O1`, the growth was 62.4% [6.25 µM] with DU-145 prostate; 32.1% [6.25 µM] in the test on K-562 leukemia; 106% [6.25 µM] in the test with MALME-3M melanoma; 51.5% [6.25 µM] in the test with MDA-MB-231 breast; 86% [6.25 µM] in the test with RXF 393 renal; 82.8% [6.25 µM] with SF-268 CNS. Moreover, the growth with SF-295 CNS was 107% [6.25 µM]; in the test with SF-539 CNS it was 93% [6.25 µM]; with UACC-257 melanoma it was 79.3% [6.25 µM]; in the test with M14 melanoma it was 59.5% [6.25 µM].
As to `CN(CSc1ccc(Cl)cc1)c1ccc(CSc2ccc(Cl)cc2)cc1`, the growth was 87.8% with DU-145 prostate; 83.7% in the test on K-562 leukemia; 102% in the test with MALME-3M melanoma; 22.2% in the test on MDA-MB-231 breast; 68.7% in the test on RXF 393 renal; 43.3% in the test on SF-268 CNS. Besides, the growth was 70.5% in the test on SF-295 CNS, 47.4% in the test with SF-539 CNS, 76% in the test with UACC-257 melanoma and 49.7% with M14 melanoma.
Consider `CC1(C)NC2=C(C(Nc3cccnc3)N1)C(c1ccc([N+](=O)[O-])cc1)C(C(=O)c1ccc(N=[N+]=[N-])cc1)O2` (stereo not given), for which the growth with DU-145 prostate is 106%; in the test with K-562 leukemia, 101%; with MALME-3M melanoma it was 99.2%; in the test on MDA-MB-231 breast, 102%; with RXF 393 renal, 112%; with SF-268 CNS, 101%. In addition, the growth with SF-295 CNS is 104%; in the test with SF-539 CNS, 102%; with UACC-257 melanoma, 104%; in the test on M14 melanoma, 104%.
`Cc1ccc(C)c2c1CCC2C(C)C` (stereo not given): the growth was 103% with DU-145 prostate; 90.4% in the test on K-562 leukemia; 101% in the test on MALME-3M melanoma; 99.6% with MDA-MB-231 breast; 112% in the test with RXF 393 renal; 96.8% in the test with SF-268 CNS. For the same molecule, the growth in the test on SF-295 CNS is 102%; in the test with SF-539 CNS, 97.5%; with UACC-257 melanoma it was 89.6%; in the test with M14 melanoma, 95%.
`Cc1ccc(NC2CC(=O)N(c3c(C)cc(C)cc3C)C2=O)c(C)c1` (stereo not given): the growth is 105% with DU-145 prostate; 98.2% with K-562 leukemia; 97.7% with MALME-3M melanoma; 103% with MDA-MB-231 breast; 124% in the test with RXF 393 renal; 101% in the test with SF-268 CNS. The growth with SF-295 CNS was 111%; in the test on SF-539 CNS it was 102%; in the test on UACC-257 melanoma it was 99.6%; in the test with M14 melanoma, 107%.
For the molecule `CC1(C)C(=O)/C(=C\c2cccnc2)C[C@]2(C)[C@H]3CC[C@@H]4[C@@H](C(=O)/C=C/c5ccncc5)CC[C@@]4(C)[C@]3(C)CC[C@@H]12`, the growth was -1.7% (active) in the test with DU-145 prostate; 3.14% (active) in the test on K-562 leukemia; 0.438% (active) with MALME-3M melanoma; 16.8% with MDA-MB-231 breast; -84.2% (active) in the test on RXF 393 renal; 27.3% with SF-268 CNS. The growth in the test with SF-295 CNS is 15.9%; in the test with SF-539 CNS, 1.24% (active); in the test on UACC-257 melanoma, 49.3%; with M14 melanoma, -13% (active).
Regarding `C=C1CC[C@@H](C(=O)OC)Cc2nc(C)ccc21`, the growth is 119% in the test on DU-145 prostate; 101% with K-562 leukemia; 105% in the test with MALME-3M melanoma; 108% with MDA-MB-231 breast; 118% with RXF 393 renal; 109% in the test with SF-268 CNS. Further, the growth in the test on SF-295 CNS was 98.4%; in the test with SF-539 CNS, 99.3%; with UACC-257 melanoma, 94.4%; in the test with M14 melanoma, 105%.
With `Cc1ccc(Cc2cnc(NC(=O)/C=C/c3cccc(C)c3)s2)cc1`, the growth was 16.2% in the test on DU-145 prostate; 13.7% with K-562 leukemia; 31.4% in the test on MALME-3M melanoma; 3.61% (active) in the test on MDA-MB-231 breast; -0.16% (active) with RXF 393 renal; 44.7% in the test on SF-268 CNS. Also, the growth is -13.6% (active) with SF-295 CNS, -30.1% (active) in the test with SF-539 CNS, 67.7% with UACC-257 melanoma and -12.4% (active) in the test with M14 melanoma.
For `N#CC1c2ccccc2-c2ccccc2N1C(=O)c1ccccc1` (stereo not given), the growth in the test with DU-145 prostate was 11.9%; in the test on K-562 leukemia, 41.5%; in the test on MALME-3M melanoma, 84%; with MDA-MB-231 breast, 16.6%; in the test on RXF 393 renal it was 31.7%; in the test with SF-268 CNS, 34.4%. Also, the growth with SF-295 CNS is 4.01% (active); in the test on SF-539 CNS, 0.949% (active); in the test on UACC-257 melanoma, 75.9%; with M14 melanoma, 2.12% (active).
As for `Cc1ccc(-c2nc([P+](c3ccccc3)(c3ccccc3)c3ccccc3)c(N3CCOCC3)o2)cc1`, the growth in the test on DU-145 prostate is 12.9%; in the test on K-562 leukemia, 4.64% (active); in the test with MALME-3M melanoma it was -18.8% (active); in the test on MDA-MB-231 breast it was -0.628% (active); with RXF 393 renal it was -1.34% (active); in the test with SF-268 CNS, 12.5%. In addition, the growth with SF-295 CNS is -10.3% (active); in the test on SF-539 CNS, 19.3%; in the test with UACC-257 melanoma, -4.98% (active); in the test with M14 melanoma, 0.413% (active).
Regarding `COc1ccc2c(c1)c(-c1nc(-c3c[nH]c4ncccc34)cs1)cn2CCN`, the growth in the test with DU-145 prostate is 59.7%; in the test with K-562 leukemia it was 41.5%; in the test on MALME-3M melanoma, 81.6%; in the test on MDA-MB-231 breast, 53.7%; with RXF 393 renal it was 59.9%; with SF-268 CNS it was 80.1%. In addition, the growth is 95.3% in the test with SF-295 CNS, 68.8% with SF-539 CNS, 98.2% with UACC-257 melanoma and 67.5% in the test with M14 melanoma.
As to `C=C(C)[C@@H]1CC[C@]2(C)[C@H](CC=C3[C@@H]4CC(C)(C)CC[C@]4(C(=O)OC)CC[C@]32C)[C@@]1(C)CC/C(N)=N/O`, the growth was 75.1% in the test with DU-145 prostate; 23.9% in the test on K-562 leukemia; 58.9% in the test on MALME-3M melanoma; 66.1% in the test with MDA-MB-231 breast; -49.4% (active) in the test on RXF 393 renal; 67.9% in the test with SF-268 CNS. For the same molecule, the growth is 33.6% in the test on SF-295 CNS, 65.3% in the test on SF-539 CNS, -32.1% (active) with UACC-257 melanoma and 43.8% in the test on M14 melanoma.
